Most compounds without a hit are left out; they make up all but 27% or so of the library.
CYP2C19 inh: blocks human cytochrome P450 2C19. P33261. CYP2C19 Supersomes, luciferin-H EGE luminescence, 30 min. inhibition, % at 5 µM. actives 21% (n = 96,000). AID 778;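 active = CYP2C19 inhibition above a set limit at 5 µM in the primary screen, cut at about 50% in these data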
Cav32 inh: inhibitors of human Cav3.2 T-type calcium channel. O95180. Cav3.2-expressing cells, Fluo-4 calcium fluorescence FDSS; stronger effect = lower value. B-score at 10 µM. actives 4% (n = 100,000);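 active = single-dose well whose peak fluorescence ratio is a statistical outlier from its plate by either plate-standardised score or position-corrected B-score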
CYP2C9 activ: increases human cytochrome P450 2C9 activity; recombinant CYP2C9, luciferin-H conversion, luminescence; stronger effect = higher value; factor 1 = untreated enzyme, 0 = blocked; activation factor at 5 µM; actives 1.4% (n = 96,000); AID 1024;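 active = activation factor of 2 or more for CYP2C9 at a 5 µM dose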
CYP2C9 inhib: human CYP2C9 inhibition. actives 20% (n = 96,000). AID 777. P11712. CYP2C9 Supersomes, luciferin-H conversion, luminescence. inhibition, % at 5 µM;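 active = blocking of liver enzyme CYP2C9 beyond about 50% at 5 µM, limit read from the data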
CYP2C19 activ: increases human CYP2C19 enzyme activity; AID 1025; recombinant CYP2C19, luciferin-H EGE luminescence; stronger effect = higher value; 0 = fully inhibited enzyme, 1 = untreated enzyme; 96,000 tested, under 10 active; activation factor at 5 µM; P33261;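 active = activation factor of at least 2 at 5 µM in the primary screen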
Hits are given with their value; . = inactive; / = not tested or not shown.

SMILES	CYP2C19 inh	Cav32 inh	CYP2C9 activ	CYP2C9 inhib	CYP2C19 activ
O=C(CCS(=O)(=O)c1ccc(Br)cc1)Nc1ccc2c(c1)OCO2	/	.	/	/	/
COc1ccc(C(=O)c2c[nH]c3ccccc23)cc1	.	.	.	.	.
O=C(c1cc(Cl)cc(Cl)c1)N1CCOCC1	.	.	.	.	.
Cc1ccc2nc(N3CCN(C(=O)c4cccs4)CC3)c(C#N)cc2c1	.	-4.8	.	.	.
Cc1sc2nc(SCC(=O)C(C)(C)C)n(Cc3ccco3)c(=O)c2c1C	.	.	.	73	.
CCc1ccc2c(c1)C(c1ccc([N+](=O)[O-])cc1)=NNC(c1ccc(F)cc1)=N2	.	.	.	.	.
CNCC/C=C1/c2ccccc2CSc2ccccc21	/	.	/	/	/
c1ccc2c(Oc3ccc4c(c3)OCO4)nncc2c1	62	.	.	.	.
CCCN1CCCc2cc(CN)ccc21	90	.	.	84	.
CC(=O)c1ccccc1NS(=O)(=O)c1c(C)nn(-c2ccccc2)c1C	98.7	.	.	51.3	.
COC(C/C=C/[C@H](O)[C@H](C)OCc1ccccc1)OC	/	.	/	/	/
Cc1ccc(C(C(=O)NC2CCCC2)N(C(=O)Cc2cccs2)c2ccc3c(c2)OCCO3)cc1 (stereo not drawn)	.	.	.	.	.
O=C(Nc1sc2c(c1C(=O)O)CCCCC2)c1ccco1	.	.	.	51	.
O=C(Nc1cccc2ncccc12)c1ccc(-c2ccc(Br)cc2)o1	.	.	.	.	.
CCCOC(=O)C1NC(=O)N2C(C(=O)OCCC)C(C)(C)S[C@H]12 (stereo partly drawn)	/	.	/	/	/
O=C(CSc1nc2ccccc2[nH]1)c1ccco1	65	/	.	.	.
COc1ccc(OC)c(NC(=O)C2CC(=O)N(c3ccc(Br)cc3)C2)c1 (stereo not drawn)	86	.	.	84	.
Cc1c(Cl)c(C(=O)NNC(=S)Nc2ccccc2)nn1C	78	/	.	.	.
COC(=O)c1c(NC(C)=O)sc2c1CCCC2	.	.	.	.	.
O=C1CCC(C(=O)O)(c2ccccc2)C1 (stereo not drawn)	.	.	.	.	.
C/C(=N/NC(=O)c1ccoc1C)C12CC3CC(CC(C3)C1)C2	56.6	.	.	.	.
O=C(O)Cn1c(SC2CCCCC2)nc2ccccc21	.	.	.	.	.
O=C(N1CCOCC1)N1CCC(NC(=O)C23CC4CC(CC(C4)C2)C3)CC1	/	.	/	/	/
CCOC(=O)c1sc(NC(C)=O)nc1-c1ccccc1	.	.	.	.	.
Clc1ccc(NNc2ccnc3cc(Cl)ccc23)cc1	66	.	.	80	.
SMILES	CYP2C19 inh	Cav32 inh	CYP2C9 activ	CYP2C9 inhib	CYP2C19 activ
COC(=O)c1sccc1NC(=O)CSc1ccccc1NS(=O)(=O)c1ccc(F)cc1	.	-5.56	.	74.2	.
Cc1nnc(SCC(=O)N2c3ccccc3CC2C)s1 (stereo not drawn)	69	.	.	.	.
COc1ccccc1NC(=S)NC(=O)c1ccc(-c2ccc(Cl)cc2)o1	.	.	.	.	.
CCOC(=O)C1CCCN(C(=O)c2cc3c(=O)n(C)c4ccccc4c3n2C)C1 (stereo not drawn)	.	3.05	.	.	.
Cc1ccc(C(=O)CC(=O)c2cccc(F)c2)c(O)c1	95	.	.	72	.
CC1(C)CC2CC(C)(CN2C(=O)c2cc(-c3ccccc3O)on2)C1 (stereo not drawn)	53.7	.	.	72.9	.
COc1ccccc1N1CCN(C(=O)C(NS(=O)(=O)c2cccs2)c2ccccc2)CC1 (stereo not drawn)	62	.	.	.	.
N#Cc1cccc(C(c2nnnn2C2CCCC2)N2CCC(Cc3ccccc3)CC2)c1 (stereo not drawn)	/	-7	/	/	/
CCSc1nc2c(sc3nc(C)cc(C)c32)c(=O)[nH]1	.	/	.	58	.
Cc1nnc(SCCCOc2ccccc2)nc1C	/	.	/	/	/
O=C(O)c1ccc2c(c1)C(c1ccccc1)OC2=O (stereo not drawn)	.	.	.	.	.
O=C(CN1C(=O)NC2(CCc3ccccc32)C1=O)Nc1ccc(N2CCOCC2)cc1 (stereo not drawn)	.	.	.	.	.
COCCn1c(SCc2nc3sc(C(=O)OC)c(C)c3c(=O)[nH]2)nc2ccccc21	74	.	.	91	.
Cc1cc(NC(=O)CN2CCCCC2C)no1 (stereo not drawn)	.	.	.	.	.
CCOC(=O)c1sc2ncn(C(C)C(=O)OC)c(=O)c2c1C (stereo not drawn)	57	.	.	54	.
CC(C)C1C(C#N)=C(N)SC(N)=C1C#N	68	.	.	.	.
CCOc1ccc(C(=O)c2ccc(OCC)c(N)c2)cc1N	76	.	.	.	.
O=C(c1cccs1)N1CCn2c1nc1ccccc12	.	.	.	.	.
c1ccc(-c2noc(CN3CCN(c4ccccc4)CC3)n2)cc1	71	.	.	.	.
CCNc1nc(C)nc2c1oc1ccccc12	.	.	.	.	.
Cc1ccc(-c2cnc(-c3ccncc3)o2)cc1	98	.	.	64	.
O=C(c1cc2c(s1)-c1ccccc1OC2)N1CCN(c2ccccc2)CC1	72.3	.	.	71.3	.
CCN(c1ccc(NC(=O)COC(=O)CCC(=O)c2ccc(F)cc2)cc1)C(C)C	63	.	.	.	.
O=C(NNc1cccc(Cl)n1)Nc1cccc(Cl)c1	72	.	.	.	.
COc1cccc(-c2nnc(SCc3ccccn3)n2C)c1	.	.	.	.	.
SMILES	CYP2C19 inh	Cav32 inh	CYP2C9 activ	CYP2C9 inhib	CYP2C19 activ
S=C(NC1CCCCC1)N(CCc1nc2ccccc2[nH]1)C1CCCC1	/	-8.3	/	/	/
Cc1ccccc1N(CC(=O)NC1CCCC1)C(=O)c1oc(C(C)(C)C)cc1C	.	.	.	.	.
Cc1ccc(C)c2c(SC(C)C(=O)NCc3ccco3)nc(-c3ccccc3)nc12 (stereo not drawn)	/	.	/	/	/
CC1CCCCC1NS(=O)(=O)c1ccc(S(=O)(=O)N2CCCC2)cc1 (stereo not drawn)	79	.	.	79	.
CCOc1ccccc1Nc1nc(-c2sc(NC(=O)c3ccc([N+](=O)[O-])cc3)nc2C)cs1	.	.	.	.	.
S=c1[nH]nc(COc2ccccc2)n1C1CCCCC1	60	.	.	.	.
CCNC(=O)C1CC(=O)N(Cc2ccc(F)cc2)C(=Nc2ccc(OC)cc2)S1 (stereo not drawn)	55	.	.	.	.
COc1ccc(C(=O)Nc2cccc(N(C)S(C)(=O)=O)c2)cc1OC	.	.	.	.	.
Cn1c2c(c3ccccc31)CCSC2=O	.	.	.	.	.
